“And” between values parts separate entries of the source, which are not always exact repeats. Equal entries are not always repeated. Results filed as inconclusive are left out. More than one record can exist for a structure, and the calls need not agree. The source made the active and inactive calls. Unless noted, calls come from the whole dose curve.
What was measured:
[1] = Nuclear factor erythroid 2-related factor 2/antioxidant responsive element (Nrf2/ARE) small molecule agonists: qHTS cell viability counter screen in human keratinocytes (AID 1919968; active = well fitted curve in the direction sought with a large enough effect in the repeat runs; an effect the other way counts as inactive or inconclusive; note: nearly all actives have a fitted effect of over 55% in size)
How it was run: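 KeratinoSens cells (HaCaT keratinocytes stably carrying an ARE-luciferase reporter) were seeded at 1,500 cells/well and rested 5 h at 37 C/5% CO2. They were then exposed to compounds in DMSO for 23 h. Viability was read by CellTiter-Fluor fluorescence after 1 h.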

[2] = Nuclear factor erythroid 2-related factor 2/antioxidant responsive element (Nrf2/ARE) small molecule agonists: luciferase reporter gene qHTS assay in human keratinocytes (AID 1919969); note: nearly all actives have a fitted effect of over 35% in size
[3] = target: Gonadotropin-releasing hormone receptor (Homo sapiens) (UniProt P30968); test: Human gonadotropin-releasing hormone receptor (GnRHR) small molecule agonists, calcium flux assay in GnRHR-HEK293 cells (AID 1920063); note: nearly all actives have a fitted effect of over 35% in size
How it was run: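 HEK293 cells stably expressing human GnRHR were plated 18 h at 37 °C, loaded with calcium dye 1 h at 37 °C, then given compound in agonist mode; fluorescence (Ex/Em 480/540) read kinetically for 3 min at 1 s intervals.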

[4] = target: KiSS-1 receptor (Homo sapiens) (UniProt Q969F8); test: Human kisspeptin (KISS1R) small molecule agonists, calcium flux assay in KISS1R-HEK293 cells (AID 1920064; active = well fitted curve in the direction sought with a large enough effect in the repeat runs; an effect the other way counts as inactive or inconclusive)
How it was run: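 HEK293 cells stably expressing human KISS1R were plated 18 h at 37 °C, loaded with calcium dye for 1 h at 37 °C, then given compound by pin tool. Fluorescence (Ex/Em 480/540) was read kinetically for 3 min.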

[5] = G protein-coupled receptor (GPCR) small molecule agonists, calcium flux assay: HEK293 wild type cell line counter screen (AID 1920065)
How it was run: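 Cells were plated and cultured 18 h at 37 C/5% CO2, then loaded with calcium dye for 1 h at 37 C. Compounds in DMSO were pin-transferred in agonist mode, and fluorescence (Ex/Em 480/540) was read kinetically for 3 min at 1 s intervals.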

[6] = p53 small molecule agonists, cell-based qHTS assay with human liver microsomes (AID 1963577);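 note: p53 response element beta-lactamase reporter cells with liver microsomes plus NADPH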
How it was run: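 In this qHTS, p53 response-element beta-lactamase cells receive test compound together with a microsome/NADPH activating system (0.5 mg/mL final each) and are incubated 16 h at 37 C before LiveBLAzer fluorescence detection.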

[7] = p53 small molecule agonists, cell-based qHTS assay with rat liver microsomes (AID 1963578)
How it was run: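 Agonist mode in p53RE-bla reporter cells, with compounds co-incubated 16 h at 37 C alongside 0.5 mg/mL rat liver microsomes and 0.5 mg/mL NADPH (final), followed by a 2 h LiveBLAzer detection step.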

[8] = p53 small molecule agonists, cell-based qHTS assay with human liver microsomes: qHTS cell viability counter screen (AID 1963579); note: nearly all actives have a fitted effect of over 45% in size
How it was run: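 Metabolically activated exposure: compounds, human liver microsomes and NADPH (0.5 mg/mL final apiece) were added to p53RE-bla cells seeded 5 h earlier, left 16 h at 37 C, and then assessed for viability by CellTiter-Glo luminescence.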

[9] = p53 small molecule agonists, cell-based qHTS assay with rat liver microsomes: qHTS cell viability counter screen (AID 1963580); note: nearly all actives have a fitted effect of over 45% in size
How it was run: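 Viability is assessed in parallel with the p53 reporter read: HCT-116 p53RE-bla cells receive compounds plus rat microsomes and NADPH (0.5 mg/mL final apiece), incubate 16 h at 37 C, and then CellTiter-Glo luminescence is recorded.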

[10] = p53 small molecule agonists, cell-based qHTS assay: qHTS cell viability counter screen (AID 1963581); note: nearly all actives have a fitted effect of over 45% in size
How it was run: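 p53RE-bla HCT-116 cells were exposed to compounds for 16 h at 37 C; after the beta-lactamase FRET read in the same wells, CellTiter-Glo was added and luminescence (intracellular ATP) read after 30 min at room temperature.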

[11] = p53 small molecule agonists, cell-based qHTS assay (AID 1963582; active = well fitted activation curve with a large enough effect in the signal ratio in the repeat runs, not every such curve was filed as active; the % refers to the signal ratio)
How it was run: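 p53RE-bla beta-lactamase reporter cells rested 5 h at 37 C/5% CO2, then received compounds in DMSO by pin transfer and were incubated 16 h at 37 C. LiveBLAzer B/G FRET substrate was loaded for 2 h at room temperature before fluorescence reading.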

[12] = target: 5-hydroxytryptamine receptor 2A (Homo sapiens) (UniProt P28223); test: 5-hydroxytryptamine receptor 2A (HTR2A) small molecule antagonists, cell-based qHTS assay (AID 1963586); note: nearly all actives have a fitted effect of over 45% in size; note: potency is the fitted concentration of half-maximal effect
How it was run: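 Antagonist-mode intracellular calcium assay: DOI (4 nM) added after 5 min compound pre-incubation at room temperature to dye-loaded HTR2A-CHO cells. Fluorescence followed for 3 min, sampled every second.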

[13] = target: 5-hydroxytryptamine receptor 2A (Homo sapiens) (UniProt P28223); test: 5-hydroxytryptamine receptor 2A (HTR2A) small molecule agonists, cell-based qHTS assay (AID 1963587); note: nearly all actives have a fitted effect of over 30% in size
How it was run: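 CHO cells stably expressing human HTR2A, plated 18 h, loaded with calcium dye 1 h at 37 C. Agonist mode: compounds added and intracellular calcium fluorescence recorded kinetically for 2 min at 1 sec intervals.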

[14] = target: Muscarinic acetylcholine receptor M1 (Homo sapiens) (UniProt P11229); test: Cholinergic receptor muscarinic 1 (CHRM1) small molecule antagonists, cell-based qHTS assay (AID 1963588); note: nearly all actives have a fitted effect of over 40% in size
How it was run: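 CHRM1-CHO calcium-flux assay, antagonist mode. Cells were seeded 18 h, dye-loaded 1 h at 37 C and given compound for 5 min at RT, then acetylcholine was added at 50nM. FDSS fluorescence was read 3 min; 15 concentrations, three runs.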

[15] = target: Muscarinic acetylcholine receptor M1 (Homo sapiens) (UniProt P11229); test: Cholinergic receptor muscarinic 1 (CHRM1) small molecule agonists, cell-based qHTS assay (AID 1963589); note: nearly all actives have a fitted effect of over 35% in size
How it was run: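 CHO cells stably expressing human CHRM1, seeded 18 h at 37 C/5% CO2, dye-loaded 1 h at 37 C, then given compound in agonist mode; intracellular calcium fluorescence read kinetically at 1 s intervals. Fifteen concentrations, three independent runs.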

[16] = cAMP Responsive Elements (CRE) small molecule agonists, cell-based qHTS assay (AID 1963590)
How it was run: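 CRE-bla HEK 293T cells in DMEM with 10% dialyzed FBS, NEAA, pyruvate and 25 mM HEPES were plated 18 h at 37 C/5% CO2, then exposed to compounds in DMSO for 3 h before LiveBLAzer B/G FRET substrate addition.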

[17] = cAMP Responsive Elements (CRE) small molecule antagonists, cell-based qHTS assay (AID 1963591; active = well fitted inhibition curve with a large enough effect in the signal ratio in the repeat runs, not every such curve was filed as active; the % refers to the signal ratio)
How it was run: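 CRE-bla HEK293T cells were plated 18 h at 37 °C/5% CO2, pinned with compound in DMSO, then stimulated with NKH477 at 0.25 uM final for 3 h. LiveBLAzer B/G FRET substrate was added and plates incubated 2 h at room temperature.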

[18] = target: Beta-2 adrenergic receptor (Homo sapiens) (UniProt P07550); test: Adrenergic beta2 receptor (ADRB2) small molecule antagonists, cell-based qHTS assay (AID 1963592); note: series mostly up to about 92 µM; nearly all actives have a fitted effect of over 50% in size
How it was run: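 Cells (CHO, stable ADRB2 overexpression) incubated 18-20hr at 37C; compounds added from DMSO; agonist mix (1nM isoproterenol, 100uM IBMX, 25uM Ro-20-1724) added; 0.5hr RT; d2-cAMP and anti-cAMP-cryptate added; 1hr RT; 665/615 nm read.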

[19] = target: D(2) dopamine receptor (Homo sapiens) (UniProt P14416); test: Dopamine D2 receptor (DRD2) small molecule agonists, cell-based qHTS assay (AID 1963594); note: nearly all actives have a fitted effect of over 35% in size; note: potency is the fitted concentration of half-maximal effect
How it was run: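 HEK293 cells stably expressing human DRD2, pre-treated with PDE inhibitor Ro20-1724 (0.1 mM final) and compound 10 min at room temperature, then stimulated with NKH477 (200nM […]) for 30 min. cAMP read by HTRF (665/620 nm).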

[20] = target: D(2) dopamine receptor (Homo sapiens) (UniProt P14416); test: Dopamine D2 receptor (DRD2) small molecule antagonists, cell-based qHTS assay (AID 1963595; active = well fitted inhibition curve with a large enough effect in the signal ratio in the repeat runs, with a control signal flat; the % refers to the signal ratio)
How it was run: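 DRD2-HEK293; 0.1 mM Ro20-1724; cpd 10 min RT; NKH477 200 nM + quinpirole 12 nM, 30 min RT; HTRF cAMP (cAMP-d2/anti-cAMP cryptate), 665/620 nm ratio after 1 h.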

Measured: Potency

Sequence of Gonadotropin-releasing hormone receptor (Homo sapiens) (P30968 whole entry, looked up): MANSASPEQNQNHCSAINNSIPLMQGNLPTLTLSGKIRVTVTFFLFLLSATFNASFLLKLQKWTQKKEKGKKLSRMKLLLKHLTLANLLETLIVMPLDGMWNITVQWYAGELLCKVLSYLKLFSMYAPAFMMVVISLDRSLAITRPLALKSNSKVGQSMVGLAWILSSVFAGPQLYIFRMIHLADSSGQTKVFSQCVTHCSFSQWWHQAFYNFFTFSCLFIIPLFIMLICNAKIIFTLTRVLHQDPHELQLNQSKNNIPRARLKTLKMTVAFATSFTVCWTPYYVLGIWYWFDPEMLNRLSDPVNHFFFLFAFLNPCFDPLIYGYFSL
Sequence of 5-hydroxytryptamine receptor 2A (Homo sapiens) (P28223 whole entry, looked up): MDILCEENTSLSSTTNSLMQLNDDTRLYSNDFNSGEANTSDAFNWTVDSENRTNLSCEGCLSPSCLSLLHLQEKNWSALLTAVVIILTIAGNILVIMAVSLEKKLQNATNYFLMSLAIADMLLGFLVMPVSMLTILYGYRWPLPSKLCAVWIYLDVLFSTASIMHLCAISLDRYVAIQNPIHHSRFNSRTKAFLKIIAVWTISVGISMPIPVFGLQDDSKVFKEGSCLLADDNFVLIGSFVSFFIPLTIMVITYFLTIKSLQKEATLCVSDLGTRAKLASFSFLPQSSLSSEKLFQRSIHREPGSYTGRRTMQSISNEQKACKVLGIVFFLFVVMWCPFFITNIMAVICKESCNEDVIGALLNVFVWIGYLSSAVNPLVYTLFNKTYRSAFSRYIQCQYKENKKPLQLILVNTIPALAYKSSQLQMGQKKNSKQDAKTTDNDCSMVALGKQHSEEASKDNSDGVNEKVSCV
Sequence of Beta-2 adrenergic receptor (Homo sapiens) (P07550 whole entry, looked up): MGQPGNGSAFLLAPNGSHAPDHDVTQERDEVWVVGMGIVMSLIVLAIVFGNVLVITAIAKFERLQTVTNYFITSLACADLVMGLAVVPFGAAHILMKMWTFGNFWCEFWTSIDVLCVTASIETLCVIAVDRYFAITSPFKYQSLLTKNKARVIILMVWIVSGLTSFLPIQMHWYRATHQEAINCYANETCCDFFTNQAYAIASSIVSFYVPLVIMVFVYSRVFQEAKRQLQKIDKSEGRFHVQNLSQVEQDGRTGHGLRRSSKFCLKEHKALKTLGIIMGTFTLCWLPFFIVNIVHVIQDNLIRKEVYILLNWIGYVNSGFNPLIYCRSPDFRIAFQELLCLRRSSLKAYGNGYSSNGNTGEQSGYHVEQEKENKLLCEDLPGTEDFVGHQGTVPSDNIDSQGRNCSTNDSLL
Sequence of D(2) dopamine receptor (Homo sapiens) (P14416 whole entry, looked up): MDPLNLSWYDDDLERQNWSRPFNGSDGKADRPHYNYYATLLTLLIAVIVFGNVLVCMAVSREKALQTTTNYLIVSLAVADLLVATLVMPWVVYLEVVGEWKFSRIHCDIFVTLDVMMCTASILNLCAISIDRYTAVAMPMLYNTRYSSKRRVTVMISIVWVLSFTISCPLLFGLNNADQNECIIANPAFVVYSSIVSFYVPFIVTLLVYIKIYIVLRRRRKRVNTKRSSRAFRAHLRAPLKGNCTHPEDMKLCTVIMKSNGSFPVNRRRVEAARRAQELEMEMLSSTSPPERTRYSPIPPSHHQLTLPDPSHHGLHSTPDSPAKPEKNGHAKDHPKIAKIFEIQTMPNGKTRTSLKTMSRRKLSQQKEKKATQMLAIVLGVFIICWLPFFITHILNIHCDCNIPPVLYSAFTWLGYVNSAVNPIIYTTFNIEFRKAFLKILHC
Sequence of Muscarinic acetylcholine receptor M1 (Homo sapiens) (P11229 whole entry, looked up): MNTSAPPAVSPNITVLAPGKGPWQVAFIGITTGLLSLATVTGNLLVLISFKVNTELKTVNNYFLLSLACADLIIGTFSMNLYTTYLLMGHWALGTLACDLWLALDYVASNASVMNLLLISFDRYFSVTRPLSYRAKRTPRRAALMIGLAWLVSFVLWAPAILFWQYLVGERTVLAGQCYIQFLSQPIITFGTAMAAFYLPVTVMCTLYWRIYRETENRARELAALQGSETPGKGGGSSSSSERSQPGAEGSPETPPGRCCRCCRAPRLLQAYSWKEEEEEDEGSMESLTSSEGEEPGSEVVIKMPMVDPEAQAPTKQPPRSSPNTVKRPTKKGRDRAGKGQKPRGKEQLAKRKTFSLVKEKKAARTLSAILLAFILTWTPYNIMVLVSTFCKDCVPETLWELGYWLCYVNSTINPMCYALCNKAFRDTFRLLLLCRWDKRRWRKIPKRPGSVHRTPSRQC
Sequence of KiSS-1 receptor (Homo sapiens) (Q969F8 whole entry, looked up): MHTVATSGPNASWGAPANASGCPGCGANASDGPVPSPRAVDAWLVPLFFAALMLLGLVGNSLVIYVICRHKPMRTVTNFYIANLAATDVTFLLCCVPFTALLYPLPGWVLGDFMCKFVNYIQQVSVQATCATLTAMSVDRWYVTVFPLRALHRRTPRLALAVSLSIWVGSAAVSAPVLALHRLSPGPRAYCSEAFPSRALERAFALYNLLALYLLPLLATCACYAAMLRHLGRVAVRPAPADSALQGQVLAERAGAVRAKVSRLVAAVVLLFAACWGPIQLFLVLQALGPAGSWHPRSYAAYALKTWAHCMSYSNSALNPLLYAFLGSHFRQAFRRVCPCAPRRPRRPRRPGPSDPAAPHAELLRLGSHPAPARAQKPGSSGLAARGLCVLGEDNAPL

O=Cc1ccccc1O
inactive: [1] | [2] | [3] | [4] | [5] | [6] | [7] | [8] | [9] | [10] | [11] | [12] | [13] | [14] | [15] | [16] | [17] | [18] | [19] | [20]

Nc1ccc(S(=O)(=O)Nc2cnc3ccccc3n2)cc1
inactive: [1] | [2] | [3] | [4] | [5] | [6] | [7] | [8] | [9] | [10] | [11] | [12] | [13] | [14] | [15] | [16] | [17] | [18] | [19] | [20]

C[Si](C)(C)O[Si](C)(C)C
inactive: [1] | [2] | [3] | [4] | [5] | [6] | [7] | [8] | [9] | [10] | [11] | [12] | [13] | [14] | [15] | [16] | [17] | [18] | [19] | [20]

OC[C@]1(O)OC[C@@H](O)[C@H](O)[C@@H]1O
inactive: [1] | [2] | [3] | [4] | [5] | [6] | [7] | [8] | [9] | [10] | [11] | [12] | [13] | [14] | [15] | [16] | [17] | [18] | [19] | [20]

OB(O)O
inactive: [1] | [2] | [3] | [4] | [5] | [6] | [7] | [8] | [9] | [10] | [11] | [12] | [13] | [14] | [15] | [16] | [17] | [18] | [19] | [20]

CCO[Si](CCCNC(N)=O)(OCC)OCC
inactive: [1] | [2] | [3] | [4] | [5] | [6] | [7] | [8] | [9] | [10] | [11] | [12] | [13] | [14] | [15] | [16] | [17] | [18] | [19] | [20]

CC(C)CC(C)CC(O)CC(C)C (stereo not given)
inactive: [1] | [2] | [3] | [4] | [5] | [6] | [7] | [8] | [9] | [10] | [11] | [12] | [13] | [14] | [15] | [16] | [17] | [18] | [20]
1.8 nM (active) and inactive: [19]

CCC(C)(O)CCCC(C)C (stereo not given)
inactive: [1] | [2] | [3] | [4] | [5] | [6] | [7] | [8] | [9] | [10] | [11] | [12] | [13] | [14] | [15] | [16] | [17] | [18] | [19] | [20]

CC(=O)CCc1ccccc1
inactive: [1] | [2] | [3] | [4] | [5] | [6] | [7] | [8] | [9] | [10] | [11] | [12] | [13] | [14] | [15] | [16] | [17] | [18] | [19] | [20]

COc1ccc(Nc2ccccc2)c(C)c1
inactive: [1] | [2] | [3] | [4] | [5] | [6] | [7] | [8] | [9] | [10] | [11] | [13] | [14] | [15] | [16] | [17] | [18] | [19] | [20]
inactive and 21.1 µM (active): [12]

Cc1ccc(O)cc1
inactive: [1] | [2] | [3] | [4] | [5] | [6] | [7] | [8] | [9] | [10] | [11] | [12] | [13] | [14] | [15] | [16] | [17] | [18] | [19] | [20]

Cc1ccc([N+](=O)[O-])cc1N
inactive: [1] | [2] | [3] | [4] | [5] | [6] | [7] | [8] | [9] | [10] | [11] | [12] | [13] | [14] | [15] | [16] | [17] | [18] | [19] | [20]

NCCS(=O)(=O)O
inactive: [1] | [2] | [3] | [4] | [5] | [6] | [7] | [8] | [9] | [10] | [11] | [12] | [13] | [14] | [15] | [16] | [17] | [18] | [19] | [20]

COc1ccc([N+](=O)[O-])cc1N
inactive: [1] | [2] | [3] | [4] | [5] | [6] | [7] | [8] | [9] | [10] | [11] | [12] | [13] | [14] | [15] | [16] | [17] | [18] | [19] | [20]

CC(=O)CC(=O)N(C)C
inactive: [1] | [2] | [3] | [4] | [5] | [6] | [7] | [8] | [9] | [10] | [11] | [12] | [13] | [14] | [15] | [16] | [17] | [18] | [19] | [20]

From PubChem BioAssay (Tox21)
